This passage reports binding signal results from PMC5700166.

Experiment in all cases: protein-binding microarray (PBM); PBM: ~300 nM protein, 6 mM HEPES pH 7.8, 80 mM KCl, 0.5 mM EDTA, 0.5 mM EGTA, 6% glycerol, 35 ng/ul poly-dIdC, 1% milk, 1 h, room temperature; Ap Aiptasia and Nv Nematostella (sea anemones) / Co Capsaspora / Aq Amphimedon (sponge) / Dm Drosophila / Hu human; RHD is the Rel homology domain; high values mean tight binding
What all share (conditions): dsDNA, one strand shown

One assay addresses T1, GST-Ap-NF-kB RHD (Exaiptasia pallida (Aiptasia), UniProt A0A913YAJ5 2-422).
T1 sequence: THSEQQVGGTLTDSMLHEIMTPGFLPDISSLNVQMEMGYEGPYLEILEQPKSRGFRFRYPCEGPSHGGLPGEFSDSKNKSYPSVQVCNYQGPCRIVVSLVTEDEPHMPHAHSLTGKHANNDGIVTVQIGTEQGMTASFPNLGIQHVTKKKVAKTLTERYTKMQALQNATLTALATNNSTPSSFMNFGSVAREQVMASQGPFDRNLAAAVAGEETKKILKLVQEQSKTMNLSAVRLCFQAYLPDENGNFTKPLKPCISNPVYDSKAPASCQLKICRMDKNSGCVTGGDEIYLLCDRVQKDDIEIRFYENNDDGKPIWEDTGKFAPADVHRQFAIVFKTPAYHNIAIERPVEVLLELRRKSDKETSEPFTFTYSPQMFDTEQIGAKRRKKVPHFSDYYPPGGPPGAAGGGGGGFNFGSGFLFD

Assay [1] has as its target T2, GST-Nv-NF-kB (Cys allele) (Nematostella vectensis, UniProt E5G601 2-411).
T2 sequence: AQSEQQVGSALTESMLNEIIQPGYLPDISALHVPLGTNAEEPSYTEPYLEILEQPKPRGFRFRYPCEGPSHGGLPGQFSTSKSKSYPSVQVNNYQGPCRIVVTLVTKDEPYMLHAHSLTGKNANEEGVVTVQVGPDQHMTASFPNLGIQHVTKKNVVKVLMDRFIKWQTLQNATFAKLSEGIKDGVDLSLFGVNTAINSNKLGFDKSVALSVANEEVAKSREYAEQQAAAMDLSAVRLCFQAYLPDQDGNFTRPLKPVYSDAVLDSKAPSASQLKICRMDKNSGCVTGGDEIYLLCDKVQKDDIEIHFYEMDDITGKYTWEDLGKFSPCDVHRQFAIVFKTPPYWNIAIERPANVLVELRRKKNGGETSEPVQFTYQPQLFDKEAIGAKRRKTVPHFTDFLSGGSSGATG

Assay [2] has as its target T3, GST-Nv-NF-kB (Ser allele) (Nematostella vectensis, UniProt A7UNT2 2-411).
T3 sequence: T2 sequence with Q21R, C66S, S207N, E215Q, V217A, E225K, A268E, D399E

The next assay deals with T4, GST-Co-NF-kB (Capsaspora owczarzaki, UniProt F1ARL5 200-546).
T4 sequence: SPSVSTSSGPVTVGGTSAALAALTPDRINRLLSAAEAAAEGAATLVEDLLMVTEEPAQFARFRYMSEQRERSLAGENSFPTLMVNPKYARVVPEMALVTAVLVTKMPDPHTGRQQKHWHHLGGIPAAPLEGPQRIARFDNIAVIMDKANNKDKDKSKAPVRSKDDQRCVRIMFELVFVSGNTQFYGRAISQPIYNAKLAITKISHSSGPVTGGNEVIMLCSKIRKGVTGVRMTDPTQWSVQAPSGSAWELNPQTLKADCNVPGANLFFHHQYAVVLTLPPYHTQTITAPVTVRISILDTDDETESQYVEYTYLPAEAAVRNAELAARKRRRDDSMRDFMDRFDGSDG

Another assay deals with T5, GST-Dm-Relish (Drosophila melanogaster, UniProt Q94527 99-473).
T5 sequence: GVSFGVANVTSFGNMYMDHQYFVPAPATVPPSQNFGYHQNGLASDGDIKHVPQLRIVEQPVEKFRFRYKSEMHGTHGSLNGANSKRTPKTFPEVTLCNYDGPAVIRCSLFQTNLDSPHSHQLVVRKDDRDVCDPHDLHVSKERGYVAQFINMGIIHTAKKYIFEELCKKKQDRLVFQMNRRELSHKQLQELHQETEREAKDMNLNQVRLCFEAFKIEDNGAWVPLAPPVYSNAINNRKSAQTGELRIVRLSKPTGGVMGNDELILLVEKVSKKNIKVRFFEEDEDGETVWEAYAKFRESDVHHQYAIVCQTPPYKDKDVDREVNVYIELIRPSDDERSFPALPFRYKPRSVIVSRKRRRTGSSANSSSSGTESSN

In the next assay the target is T6, GST-Aq-NF-kB (Amphimedon queenslandica, UniProt A9Y5G7 2-389).
T6 sequence: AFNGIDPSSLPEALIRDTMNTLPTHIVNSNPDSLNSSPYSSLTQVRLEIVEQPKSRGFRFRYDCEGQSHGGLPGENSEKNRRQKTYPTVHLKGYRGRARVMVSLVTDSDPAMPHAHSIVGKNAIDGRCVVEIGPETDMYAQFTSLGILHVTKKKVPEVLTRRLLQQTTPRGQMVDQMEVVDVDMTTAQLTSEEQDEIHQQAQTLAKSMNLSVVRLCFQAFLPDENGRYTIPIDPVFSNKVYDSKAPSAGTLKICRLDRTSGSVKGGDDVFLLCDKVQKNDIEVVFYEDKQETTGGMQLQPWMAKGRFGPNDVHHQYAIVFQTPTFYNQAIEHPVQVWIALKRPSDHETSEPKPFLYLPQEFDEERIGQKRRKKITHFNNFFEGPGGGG

Another assay has as its target GST-Hu-p50 (Homo sapiens, UniProt P19838 7-356).

Residue numbers refer to the chain shown, from its start.

Sequence of GST-Hu-p50 (P19838 7-356): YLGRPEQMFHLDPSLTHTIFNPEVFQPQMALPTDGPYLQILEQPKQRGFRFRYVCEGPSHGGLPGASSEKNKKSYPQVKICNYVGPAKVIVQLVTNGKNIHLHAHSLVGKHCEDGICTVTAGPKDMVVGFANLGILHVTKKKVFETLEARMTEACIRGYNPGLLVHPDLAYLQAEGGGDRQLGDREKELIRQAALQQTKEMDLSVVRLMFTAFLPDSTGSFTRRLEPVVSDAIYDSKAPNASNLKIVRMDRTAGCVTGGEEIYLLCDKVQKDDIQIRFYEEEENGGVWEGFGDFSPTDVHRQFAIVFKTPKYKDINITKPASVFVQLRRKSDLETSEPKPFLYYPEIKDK

Turning to “CCGATTAACATCAAATCATTCCCTGATGTTAATCGGGTCTTGATTCGCTTGACGCTGCTG”, the binding signal with GST-Ap-NF-kB RHD was determined as 1.6 z-score; in assay [1] it was 3.39 z-score; in assay [2] it was 3.1 z-score; with GST-Co-NF-kB, 3.4 z-score; with GST-Dm-Relish, 1.31 z-score; with GST-Aq-NF-kB, 4.36 z-score. This sequence also returned a binding signal with GST-Hu-p50 of 1.78 z-score.

As for “CCGATTAACATCAACGATTCCCCTGATGTTAATCGGGTCTTGATTCGCTTGACGCTGCTG”, the binding signal with GST-Ap-NF-kB RHD was 5.94 z-score; in assay [1] it was 6.55 z-score; in assay [2], 8.86 z-score; with GST-Co-NF-kB it was 6.02 z-score; with GST-Dm-Relish, 3.74 z-score; with GST-Aq-NF-kB it was 4.38 z-score. Also, in the assay with GST-Hu-p50, the binding signal worked out at 5.62 z-score.

Turning to “CCGATTAACATCAGGGGGATACCTGATGTTAATCGGGTCTTGATTCGCTTGACGCTGCTG”, the binding signal with GST-Ap-NF-kB RHD turned out to be 7.92 z-score; in assay [1] it was 7.48 z-score; in assay [2] it was 6.28 z-score; with GST-Co-NF-kB, 6.16 z-score; with GST-Dm-Relish, 8.18 z-score; with GST-Aq-NF-kB, 8.7 z-score. Further, the binding signal with GST-Hu-p50 is 5.56 z-score.

As to “CCGATTAACATCAATTCCCCCCATGATGTTAATCGGGTCTTGATTCGCTTGACGCTGCTG”, the binding signal turned out to be 7.01 z-score with GST-Ap-NF-kB RHD; 7.06 z-score in assay [1]; 6.97 z-score in assay [2]; 9.55 z-score with GST-Co-NF-kB; 4.89 z-score with GST-Dm-Relish; 5.8 z-score in the assay with GST-Aq-NF-kB. The sequence also had a binding signal with GST-Hu-p50 of 6.18 z-score.

For the sequence “CCGATTAACATCAGGGTTTCCCATGATGTTAATCGGGTCTTGATTCGCTTGACGCTGCTG”, the binding signal with GST-Ap-NF-kB RHD came to 3.12 z-score; in assay [1], 3.27 z-score; in assay [2], 2.81 z-score; with GST-Co-NF-kB it was 2.84 z-score; with GST-Dm-Relish, 8.13 z-score; with GST-Aq-NF-kB, 4.6 z-score. Besides, the binding signal in the assay with GST-Hu-p50 amounted to 2.14 z-score.

In the case of “CCGATTAACATCAGGAATTACCCTGATGTTAATCGGGTCTTGATTCGCTTGACGCTGCTG”, the binding signal is 4.56 z-score with GST-Ap-NF-kB RHD; 7.58 z-score in assay [1]; 4.97 z-score in assay [2]; 2.62 z-score with GST-Co-NF-kB; 6.61 z-score with GST-Dm-Relish; 8.34 z-score with GST-Aq-NF-kB. The sequence further had a binding signal in the assay with GST-Hu-p50 of 4.51 z-score.

Take “CCGATTAACATCAAATAATACCCTGATGTTAATCGGGTCTTGATTCGCTTGACGCTGCTG”: the binding signal with GST-Ap-NF-kB RHD stood at 3.69 z-score; in assay [1], 5.65 z-score; in assay [2], 5.61 z-score; in the assay with GST-Co-NF-kB it was 1.91 z-score; with GST-Dm-Relish, 3.33 z-score; with GST-Aq-NF-kB, 6.24 z-score. The sequence also gave a binding signal with GST-Hu-p50 of 4.35 z-score.

Turning to “CCGATTAACATCAATAAATCCCCTGATGTTAATCGGGTCTTGATTCGCTTGACGCTGCTG”, the binding signal turned out to be 7.78 z-score in the assay with GST-Ap-NF-kB RHD; 9.33 z-score in assay [1]; 11.6 z-score in assay [2]; 4.45 z-score with GST-Co-NF-kB; 9.26 z-score with GST-Dm-Relish; 6.63 z-score with GST-Aq-NF-kB. Besides, the binding signal in the assay with GST-Hu-p50 is 7.71 z-score.

Take “CCGATTAACATCAAATTTCCCCTTGATGTTAATCGGGTCTTGATTCGCTTGACGCTGCTG”: the binding signal came to 8.8 z-score with GST-Ap-NF-kB RHD; 10.8 z-score in assay [1]; 13.2 z-score in assay [2]; 7.98 z-score with GST-Co-NF-kB; 7.38 z-score with GST-Dm-Relish; 8.06 z-score in the assay with GST-Aq-NF-kB. The binding signal in the assay with GST-Hu-p50 was 7.51 z-score.

“CCGATTAACATCAGAATTTCCCATGATGTTAATCGGGTCTTGATTCGCTTGACGCTGCTG”: the binding signal with GST-Ap-NF-kB RHD turned out to be 3.88 z-score; in assay [1], 5.46 z-score; in assay [2] it was 4.83 z-score; in the assay with GST-Co-NF-kB, 4.63 z-score; with GST-Dm-Relish, 3.42 z-score; with GST-Aq-NF-kB it was 5.17 z-score. In the assay with GST-Hu-p50, this sequence displayed a binding signal of 4.04 z-score.

Turning to “CCGATTAACATCAGGGGAAGATATGATGTTAATCGGGTCTTGATTCGCTTGACGCTGCTG”, the binding signal with GST-Ap-NF-kB RHD came to 6.06 z-score; in assay [1], 6.63 z-score; in assay [2], 7.91 z-score; in the assay with GST-Co-NF-kB, 8.77 z-score; in the assay with GST-Dm-Relish it was 4.01 z-score; with GST-Aq-NF-kB, 6.09 z-score. Besides, the binding signal with GST-Hu-p50 was 5.33 z-score.

“CCGATTAACATCAGGGGGTTACCTGATGTTAATCGGGTCTTGATTCGCTTGACGCTGCTG”: the binding signal was 8.27 z-score with GST-Ap-NF-kB RHD; 6.63 z-score in assay [1]; 5.92 z-score in assay [2]; 4.04 z-score with GST-Co-NF-kB; 9.18 z-score with GST-Dm-Relish; 8.61 z-score in the assay with GST-Aq-NF-kB. Moreover, the binding signal with GST-Hu-p50 stood at 5.51 z-score.

On to “CCGATTAACATCAGGACTTCCCCTGATGTTAATCGGGTCTTGATTCGCTTGACGCTGCTG”, for which the binding signal with GST-Ap-NF-kB RHD was 10.1 z-score; in assay [1], 10.5 z-score; in assay [2], 9.94 z-score; in the assay with GST-Co-NF-kB, 4.57 z-score; with GST-Dm-Relish, 9.98 z-score; with GST-Aq-NF-kB it was 10.4 z-score. In addition, in the assay with GST-Hu-p50, the binding signal amounted to 6.36 z-score.
